From PubChem BioAssay (NCI)
Compounds without any hit were thinned out: in the full panel of roughly 79,000, 15% have a hit. Cut-off read from the data, not from the text of the source: active = growth inhibition above about 70%; inactive = the rest.

Experiments:
[1] = NCI Yeast Anticancer Drug Screen. Data for the rad50 strain (AID 155);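 note: 0% = growth of vehicle-only cultures of the same strain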; details: S. cerevisiae rad50 strain growth inhibition; at 50.0 µM; stronger effect = higher value
Outline: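 Growth of the mutant yeast was measured after compound exposure and referenced to vehicle-treated cultures.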

[2] = NCI Yeast Anticancer Drug Screen. Data for the mec2-1 strain (AID 157); details: S. cerevisiae mec2-1 strain, at 50.0 µM, stronger effect = higher value
Outline: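 Strain: mec2-1 (DNA repair/cell cycle alteration). Compound exposure, then growth measured; inhibition expressed relative to vehicle.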

[3] = NCI Yeast Anticancer Drug Screen. Data for the sgs1 mgt1 strain (AID 161);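 note: 0% = growth of cultures given vehicle only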; details: S. cerevisiae sgs1 mgt1 strain, at 50.0 µM, stronger effect = higher value
Outline: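 Genetically altered yeast, compound exposure, growth inhibition relative to vehicle.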

[4] = NCI Yeast Anticancer Drug Screen. Data for the cln2 rad14 strain (AID 165);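 note: 0% = growth equal to vehicle treated cultures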; details: S. cerevisiae cln2 rad14 strain, at 50.0 µM, stronger effect = higher value
Outline: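 Compounds are applied to the cln2 rad14 yeast strain, and growth is then compared with that of vehicle-treated cultures to give inhibition.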

[5] = NCI Yeast Anticancer Drug Screen. Data for the bub3 strain (AID 167); details: S. cerevisiae bub3 mutant strain, at 50.0 µM, stronger effect = higher value
Outline: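 Whole-cell yeast assay. The mutant strain was incubated with compounds, and growth inhibition was determined by comparison with vehicle-treated cells.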

[6] = NCI Yeast Anticancer Drug Screen. Data for the mlh1 rad18 strain (AID 175); details: S. cerevisiae mlh1 rad18 strain growth inhibition; at 50.0 µM; stronger effect = higher value
Outline: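 Read-out is yeast growth inhibition, calculated against vehicle-only controls. The compound was applied to a strain engineered with DNA damage repair alterations.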

Measured: growth inhibition

O=C1CSC(=S)N1c1ccccc1
inactive: [1] 2.2% | [2] -3.8% | [3] -3.6% | [4] -4.75% | [5] 0.8% | [6] 2.9%

COc1cc(NS(=O)(=O)c2ccccc2)ccc1C
inactive: [1] 27.6% | [2] -20.3% | [3] 14.7% | [4] 12.3% | [5] 22.4% | [6] 24.9%

CC[N+](C)(CC)CCOC(=O)C(c1ccccc1)C(O)C1CC=CCC1 (stereo unspecified)
inactive: [1] 7.15% | [2] -6.3% | [3] -5.65% | [4] -30.6% | [5] -1.45% | [6] 2.3%

CCO[Si](OCC)(OCC)c1ccccc1
inactive: [1] -28.7% | [2] -21.3% | [3] -10.7% | [4] -5.85% | [5] -14.5% | [6] -15.8%

NC(=O)c1ccc(S(=O)(=NS(=O)(=O)c2ccccc2)c2ccc(C(N)=O)cc2)cc1
inactive: [1] 4.2% | [2] -8.4% | [3] -11.8% | [4] -62.8% | [5] -25.6% | [6] -1.6%

O=S(=O)(O)c1ccc(-c2nc3ccccc3[nH]2)cc1
inactive: [1] 1.6% | [2] 8.5% | [3] 4.65% | [4] 6% | [5] 28.2% | [6] -18.9%

CSc1ccc(C)c(/C=N/Nc2ccc([N+](=O)[O-])cc2[N+](=O)[O-])c1
inactive: [1] 7.05% | [2] 26.9% | [3] 18.4% | [4] -13.6% | [5] 0.5% | [6] 3.25%

O=[N+]([O-])c1cc(F)cc(F)c1Nc1ccccc1
inactive: [1] 2.85% | [2] -11.4% | [3] 2.2% | [4] 3.1% | [5] 0.5% | [6] 17.6%

COc1c(C(=O)/C(=N/Nc2cccc(Cl)c2)C(C)=O)c(O)c(OC)c2occc12
inactive: [1] -5.15% | [2] -8% | [3] -6.6% | [4] -8.5% | [5] 8.2% | [6] 7.65%

N#CNC(=O)c1ccc(Cl)cc1
inactive: [1] -2.8% | [2] -12.5% | [3] -11.1% | [4] -21.4% | [5] -14.4% | [6] -0.4%

CN(C)c1nc2[nH]ncc2c(=O)[nH]1
inactive: [1] 11.6% | [2] 1.25% | [3] 5.7% | [4] -10.1% | [5] 0.5% | [6] 0.8%

C[N+]1(C)CCC(c2ccccc2)(c2ccccc2)/C(=C2/C(=O)C(c3ccccc3)(c3ccccc3)CC[N+]2(C)C)C1
inactive: [1] -4.55% | [2] -7.9% | [3] 0.75% | [4] 35% | [5] -32% | [6] -20.8%

COC1O[C@H]2CCN(C(=O)OCc3ccccc3)[C@H]2[C@H]1OCc1ccccc1 (stereo partly specified)
inactive: [1] 19.8% | [2] -11.6% | [3] 20.2% | [4] 4.05% | [5] 28.6% | [6] 44.5%

O=C1C(NCCc2ccc(O)c(O)c2)=CC(=O)c2ncccc21
inactive: [1] 35.5% | [2] 34.6% | [3] 32.1% | [4] 24.1% | [5] 6.3% | [6] -5.35%

O=[N+]([O-])c1ccccc1C(Nc1nncs1)Nc1nncs1
inactive: [1] 17.3% | [2] 22.5% | [3] 41.5% | [4] -6.05% | [5] -3.3% | [6] 2.3%

COc1ccc(C(Br)C(Br)C(=O)C(C)(C)C)cc1 (stereo unspecified)
inactive: [1] -2.95% | [2] 8.75% | [3] 6.2% | [4] -21.6% | [5] 31.6% | [6] 30.4%

CCOC(=O)c1ncc(Cl)cc1NC(=O)CC(=O)Nc1cc(Cl)cnc1C(=O)OCC
inactive: [1] 59.8% | [2] -8% | [3] 32.5% | [4] -31.1% | [5] 1.1% | [6] 20.3%

CSCCC(NCc1c(O)ccc2ccc(=O)oc12)C(=O)O (stereo unspecified)
inactive: [1] -35.6% | [2] -9.1% | [3] -27.9% | [4] 7.45% | [5] 0.95% | [6] -38%

CCC(=O)Nc1nn[nH]n1
inactive: [1] -11.5% | [2] -1.5% | [3] -3.75% | [4] 4.75% | [5] 7.9% | [6] -2.15%

O=C(Oc1ccccc1)c1ccc(C(=O)Oc2ccccc2)cc1
inactive: [1] 9% | [2] 28.7% | [3] 15.8% | [4] 3.9% | [5] 43.1% | [6] 11.6%

O=S(=O)(Cc1ccccc1)/C(=C\c1ccccc1)c1ccccc1
inactive: [1] -6.65% | [2] 11.4% | [3] 2.4% | [4] 0.1% | [5] 6.6% | [6] 5.5%
